PubChem BioAssay AID1159580 (chemical genetic matrix, 2015)
“And” between values parts separate entries of the source, which are not always exact repeats. Equal entries are not always repeated. About 2,000 (36%) of roughly 5,500 compounds were called active. About 18% were inconclusive and are not listed. No stated cut-off is given here; in the data, active means normalized growth mostly below about 0.91 (no sharp cut-off); inconclusive means no clear call, values can overlap the other calls; inactive means mostly above about 0.92. The list shows a part of the results.

Test: chemical genetic growth profiling, strain panel (AID 1159580);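 further: tested at 20 µM; growth read once vehicle control cultures reached saturation at 30 °C; 1 = growth at the plate median or of vehicle wells; lower values mean less growth of the strain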
Details: S. cerevisiae deletion strains, growth OD

Measured: normalized growth

C[C@]12CCC(=O)C=C1CCC1C2CC[C@@]2(C)C1CC[C@@H]2O (some centres not stated)
inactive: locus YAL013W, strain DEP1, hits give low values 1.01 | locus YAL021C, strain ccr4, hits give low values 0.967 | locus YAL026C, strain drs2, hits give low values 1 | locus YAL030W, strain snc1, hits give low values 0.997 | locus YBL061C, strain skt5, hits give low values 0.987 | locus YBR009C, strain hhf1, hits give low values 0.99 | locus YBR021W, strain FUR4, hits give low values 0.97 | locus YBR023C, strain chs3, hits give low values 0.988 | locus YBR171W, strain sec66, hits give low values 0.969 | locus YBR229C, strain ROT2, hits give low values 1.02 | locus YBR231C, strain swc5, hits give low values 0.99 | locus YBR279W, strain paf1, hits give low values 0.998 | locus YCL011C, strain gbp2, hits give low values 0.993 | locus YCL016C, strain dcc1, hits give low values 0.988 | locus YCL029C, strain bik1, hits give low values 1.02 | locus YCL061C, strain MRC1, hits give low values 0.993 | locus YCL069W, strain vba3, hits give low values 0.999 | locus YCR088W, strain abp1, hits give low values 1 | locus YDL005C, strain med2, hits give low values 0.989 | locus YDL035C, strain GPR1, hits give low values 0.988 | locus YDL040C, strain nat1, hits give low values 0.985 | locus YDL074C, strain BRE1, hits give low values 0.995 | locus YDL101C, strain DUN1, hits give low values 1.01 | locus YDL134C, strain PPH21, hits give low values 1.03 | locus YDL185W, strain tfp1, hits give low values 1.03 | locus YDL192W, strain arf1, hits give low values 1.03 | locus YDR001C, strain nth1, hits give low values 0.996 | locus YDR069C, strain doa4, hits give low values 0.977 | locus YDR101C, strain arx1, hits give low values 1.01 | locus YDR137W, strain rgp1, hits give low values 0.96 | locus YDR150W, strain NUM1, hits give low values 1.03 | locus YDR159W, strain sac3, hits give low values 0.963 | locus YDR162C, strain NBP2, hits give low values 0.996 | locus YDR195W, strain ref2 1.01 | locus YDR297W, strain sur2, hits give low values 0.993 | locus YDR318W, strain mcm21, hits give low values 1.02 | locus YDR334W, strain swr1, hits give low values 1.01 | locus YDR335W, strain msn5, hits give low values 0.989 | locus YDR388W, hits give low values 1.03 | locus YDR392W, strain spt3, hits give low values 0.934 | locus YDR502C, strain sam2, hits give low values 1.01 | locus YEL003W, strain gim4, hits give low values 0.983 | locus YEL037C, strain rad23, hits give low values 0.994 | locus YEL061C, strain CIN8 (second series), hits give low values 0.988 | locus YEL061C, strain CIN8, hits give low values 1.02 | locus YER015W, strain faa2, hits give low values 0.995 | locus YER016W, strain bim1, hits give low values 0.989 | locus YER110C, hits give low values 1.04 | locus YER111C, strain swi4, hits give low values 0.986 | locus YER155C, strain BEM2 (second series), hits give low values 0.981 | locus YER155C, strain BEM2, hits give low values 1.01 | locus YER167W, strain BCK2, hits give low values 1.05 | locus YFR010W, strain ubp6, hits give low values 1 | locus YGL078C, strain dbp3, hits give low values 0.985 | locus YGL086W, strain mad1, hits give low values 1.03 | locus YGL167C, strain pmr1, hits give low values 0.964 | locus YGL173C, strain kem1, hits give low values 0.967 | locus YGL227W, strain vid30, hits give low values 0.992 | locus YGL240W, strain doc1, hits give low values 0.965 | locus YGL248W, strain PDE1, hits give low values 1.02 | locus YGL253W, strain hxk2, hits give low values 0.991 | locus YGR078C, strain PAC10, hits give low values 1.02 | locus YGR135W, strain pre9, hits give low values 1.01 | locus YGR229C, strain SMI1, hits give low values 1.04 | locus YGR252W, strain gcn5, hits give low values 1.01 | locus YHR013C, strain ard1, hits give low values 1.02 | locus YHR027C, strain rpn1, hits give low values 0.997 | locus YHR030C, strain SLT2, hits give low values 1.03 and 1.13 | locus YHR079C, strain IRE1 (second series), hits give low values 1.02 | locus YHR079C, strain IRE1, hits give low values 0.993 | locus YHR094C, strain hxt1, hits give low values 1.03 | locus YHR129C, strain ARP1, hits give low values 1.03 | locus YHR142W, strain chs7, hits give low values 0.991 | locus YHR200W, strain rpn10, hits give low values 1.03 | locus YIL066C, strain RNR3, hits give low values 1.01 | locus YIL073C, strain SPO22, hits give low values 1.09 | locus YIL125W, strain kgd1, hits give low values 1.03 | locus YIR030C, strain dcg1, hits give low values 1.03 | locus YJL092W, strain hpr5, hits give low values 0.997 | locus YJL095W, strain BCK1 (second series), hits give low values 0.987 | locus YJL095W, strain BCK1, hits give low values 1.02 and 0.998 | locus YJL115W, strain asf1, hits give low values 0.994 | locus YJL129C, strain trk1, hits give low values 0.963 | locus YJL134W, strain LCB3, hits give low values 1.02 | locus YJL154C, strain vps35, hits give low values 0.997 | locus YJL164C, strain tpk1, hits give low values 1.01 | locus YJL166W, strain qcr8, hits give low values 0.986 | locus YJL168C, strain set2, hits give low values 1.02 | locus YJL187C, strain SWE1 (second series), hits give low values 1 | locus YJL187C, strain SWE1, hits give low values 0.992 | locus YJR043C, strain POL32, hits give low values 1.02 | locus YJR066W, strain TOR1, hits give low values 0.999
